Source: PubChem BioAssay (NCI)
About 79,000 compounds went through this panel and 15% of them were active in at least one assay; those are over-represented in the sample as a whole. Calls of active or inactive are those of the source. Rule as the data show it: active = growth inhibition above about 70%; inactive = the rest.

How the values were obtained:
[1] = NCI Yeast Anticancer Drug Screen. Data for the wt1 strain (AID 149);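 also: 0% = growth of vehicle-treated wt1 cultures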; conditions: S. cerevisiae wt1 strain (SPY 50644) growth inhibition, hits give high values
Method in brief: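 Readout: yeast growth inhibition, normalised to vehicle controls, in the wt1 strain exposed to test compounds.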

[2] = NCI Yeast Anticancer Drug Screen. Data for the rad50EPP+ strain (AID 151);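 also: 0% = growth of vehicle-treated control cultures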; conditions: S. cerevisiae rad50 mutant strain, hits give high values
Method in brief: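 Yeast strain carrying rad50 alteration (rad50EPP+) exposed to compounds; growth inhibition measured relative to vehicle-treated controls.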

[3] = NCI Yeast Anticancer Drug Screen. Data for the mgt1 strain (AID 153); conditions: S. cerevisiae mgt1 mutant growth inhibition, hits give high values
Method in brief: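 Yeast mgt1 strain (DNA repair/cell-cycle alteration panel) exposed to compounds; growth inhibition measured relative to vehicle-treated controls.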

[4] = NCI Yeast Anticancer Drug Screen. Data for the rad50 strain (AID 155);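 also: 0% = growth of vehicle-only cultures of the same strain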; conditions: S. cerevisiae rad50 strain growth inhibition, hits give high values
Method in brief: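 Compounds were tested on a yeast strain with an engineered DNA damage repair alteration; the reported value is growth inhibition normalised to vehicle treatment.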

[5] = NCI Yeast Anticancer Drug Screen. Data for the mec2-1 strain (AID 157); conditions: S. cerevisiae mec2-1 strain, hits give high values
Method in brief: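 mec2-1 yeast strain, carrying an alteration in DNA damage repair or cell cycle control, was exposed to compounds; growth inhibition was measured relative to vehicle-treated controls.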

[6] = NCI Yeast Anticancer Drug Screen. Data for the rad14 strain (AID 159);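 also: 0% = growth of vehicle-treated control cultures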; conditions: S. cerevisiae rad14 strain growth inhibition, hits give high values
Method in brief: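 Compound-treated yeast with a defined DNA-repair lesion; growth inhibition normalised to vehicle-treated cultures.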

[7] = NCI Yeast Anticancer Drug Screen. Data for the sgs1 mgt1 strain (AID 161);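 also: 0% = growth of cultures given vehicle only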; conditions: S. cerevisiae sgs1 mgt1 strain, hits give high values
Method in brief: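 Percent growth inhibition was derived by comparing compound-exposed mutant yeast with vehicle-exposed cultures. The strain carries alterations in DNA damage repair.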

[8] = NCI Yeast Anticancer Drug Screen. Data for the CLN2oe strain (AID 163);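 also: 0% = growth of vehicle-only control cultures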; conditions: S. cerevisiae CLN2oe strain, hits give high values
Method in brief: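 Yeast cells carrying a defined cell-cycle control alteration were exposed to test compounds. Growth inhibition was scored against vehicle-treated control cultures.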

[9] = NCI Yeast Anticancer Drug Screen. Data for the bub3 strain (AID 167); conditions: S. cerevisiae bub3 mutant strain, hits give high values
Method in brief: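 Growth of a checkpoint-deficient yeast mutant is measured after compound exposure. Values represent inhibition relative to vehicle.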

[10] = NCI Yeast Anticancer Drug Screen. Data for the wt2 strain (AID 169);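 also: 0% = growth of vehicle-treated yeast cultures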; conditions: S. cerevisiae wt2 strain growth inhibition, hits give high values
Method in brief: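 Yeast cells were exposed to test compounds, and growth inhibition was measured relative to vehicle-treated controls.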

[11] = NCI Yeast Anticancer Drug Screen. Data for the mlh1 strain (AID 171);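 also: 0% = growth of vehicle-treated control cultures of the same strain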; conditions: S. cerevisiae mlh1 strain growth inhibition, hits give high values
Method in brief: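 Yeast carrying a defined genetic alteration in DNA damage repair or cell cycle control were exposed to test compounds. Growth inhibition was measured relative to vehicle-treated controls.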

[12] = NCI Yeast Anticancer Drug Screen. Data for the sgs1 strain (AID 173);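 also: 0% = growth of vehicle-only control cultures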; conditions: S. cerevisiae sgs1 mutant, hits give high values
Method in brief: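 Yeast mutant strains carrying defined defects in DNA damage repair or cell cycle control were exposed to test compounds. Growth inhibition was scored against vehicle-treated controls.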

[13] = NCI Yeast Anticancer Drug Screen. Data for the mlh1 rad18 strain (AID 175); conditions: S. cerevisiae mlh1 rad18 strain growth inhibition, hits give high values
Method in brief: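 Growth inhibition of the yeast strain was measured after compound exposure and expressed relative to vehicle-treated controls. The strain carries defined defects in DNA damage repair.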

[14] = NCI Yeast Anticancer Drug Screen. Data for the rad18 strain (AID 177); conditions: S. cerevisiae rad18 mutant growth inhibition, hits give high values
Method in brief: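 Yeast carrying a defined DNA damage repair alteration were exposed to compounds. Growth inhibition was expressed relative to vehicle-treated controls.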

[15] = at 5.0 µM (retest, dose inferred, filed as 0.5)
[16] = at 50.0 µM (retest, dose inferred, filed as 5.0)

Measured: growth inhibition

CCOc1nc(OCC)nc(-c2cccn2-c2ccccc2)n1
inactive: [1]; at 1.2 µM -19% | [1]; at 3.7 µM -22% | [1]; at 11.0 µM -13% | [1]; at 33.0 µM -11% | [2]; at 1.2 µM 1% | [2]; at 3.7 µM 5% | [2]; at 11.0 µM 23% | [2]; at 33.0 µM 12% | [2]; at 100.0 µM 40% | [3]; at 1.2 µM 1% | [3]; at 3.7 µM 8% | [3]; at 11.0 µM 6% | [3]; at 33.0 µM 25% | [4]; at 1.2 µM 7% | [4]; at 3.7 µM 40% | [4]; at 11.0 µM 35% | [4]; at 33.0 µM 26% | [5]; at 1.2 µM -4% | [5]; at 3.7 µM 9% | [5]; at 11.0 µM -6% | [5]; at 33.0 µM 12% | [5]; at 50.0 µM 59.7% | [6]; at 1.2 µM -11% | [6]; at 3.7 µM -8% | [6]; at 11.0 µM -1% | [6]; at 33.0 µM 13% | [7]; [15] -13% | [8]; at 1.2 µM -2% | [8]; at 3.7 µM 0% | [8]; at 11.0 µM 11% | [8]; at 33.0 µM 6% | [9]; at 1.2 µM 19% | [9]; at 3.7 µM 36% | [9]; [15] 14% | [9]; at 11.0 µM 32% | [9]; at 33.0 µM 43% | [10]; at 1.2 µM -3% | [10]; at 3.7 µM 8% | [10]; at 11.0 µM 1% | [10]; at 33.0 µM 38% | [11]; at 1.2 µM -25% | [11]; at 3.7 µM -6% | [11]; at 11.0 µM -12% | [11]; at 33.0 µM 2% | [12]; at 1.2 µM 16% | [12]; at 3.7 µM 15% | [12]; at 11.0 µM 14% | [12]; at 33.0 µM 43% | [14]; at 1.2 µM -4% | [14]; at 3.7 µM 15% | [14]; at 11.0 µM 19% | [14]; at 33.0 µM 19%
active: [1]; at 100.0 µM 94% | [3]; at 100.0 µM 96% | [4]; [15] 85% | [4]; [16] 100% | [4]; at 50.0 µM 70.3% | [4]; at 100.0 µM 92% | [5]; [15] 93% | [5]; [16] 100% | [5]; at 100.0 µM 93% | [6]; at 100.0 µM 90% | [7]; [16] 74% | [8]; at 100.0 µM 91% | [9]; [16] 87% | [9]; at 100.0 µM 94% | [10]; at 100.0 µM 95% | [11]; at 100.0 µM 89% | [12]; at 100.0 µM 95% | [13]; [15] 86% | [13]; [16] 100% | [13]; at 50.0 µM 80.2% | [14]; at 100.0 µM 93%
